# Assay outcomes: PubChem, National Center for Advancing Translational Sciences (NCATS)
# KB-3-1 cytotox – kills parental KB-3-1 adenocarcinoma cells; KB-3-1 viability, CellTiter-Glo ATP luminescence, 72 h; Potency, µM (series often up to 46.1 µM), hits mostly cytotoxic; 400,000 tested, 1.4% active; AID 1347075; note: % is set by controls: 0 for no effect and ±100 for the full control effect; nearly all actives have a fitted effect of over 60% in size
#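 KB-3-1 parental drug-naive adenocarcinoma cells in DMEM/10% FBS, incubated 72 h at 37 C with pin-transferred compounds across a concentration series. Viability by CellTiter-Glo luminescence; concentration-response curves fitted after normalization.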
# SW480 rereplic – DNA re-replication induction in SW480 cells. SW480 DNA re-replication, Hoechst DNA content imaging, 48 h. Potency, µM (highest dose often 46.1 µM), for inactives: at the top dose re-replication activation, hits mostly activators. 340,000 tested, 1.8% active. AID 624297; note: % of control where 0% means no effect; nearly all actives have a fitted effect of over 55% in size
#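 Hoechst fluorescence of nuclei (405 nm excitation, 500-530 nm emission) measured by plate-scanning imager after 48 hr compound exposure at 37 C; re-replication scored as increased number of nuclei with elevated intensity.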
# MCF10A rereplic – induces DNA re-replication in MCF 10a normal breast cells; MCF 10A DNA re-replication, Hoechst nuclear intensity, 48 h; Potency, µM (series often up to 46.1 µM), for the others: at the top dose activity, positive = re-replication, usual class: activators; 350,000 tested, 2.9% active; note: % of control where 0% means no effect; nearly all actives have a fitted effect of over 50% in size
# HT1080NT lethal – kills 2HG-producing HT-1080-NT fibrosarcoma cells | HT-1080-NT fibrosarcoma viability, CellTiter-Glo ATP luminescence, 48 h | Potency, µM (top dose mostly 46.1 µM), for inactives: at the highest dose activity, negative = less viability, actives largely listed as cytotoxic | 360,000 tested, 1.6% active;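 note: NT is the 2HG producing partner of a matched IDH1 knockdown line; 0% = DMSO-treated cells and -100% = media-only wells without cells; nearly all actives have a fitted effect of over 55% in size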
#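 HT-1080-NT; 750 cells/well; 5% FBS RPMI; 48 h compound, 37 degrees C; CellTiter-Glo luminescence; curve fitting and curve-class assignment.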
# HT1080 IDH1KD tx – toxicity to HT-1080 IDH1 knockdown cells (counter line); HT-1080 IDH1 knockdown viability, ATP luminescence, 48 h; AID 686971; 360,000 tested, 2% active; Potency, µM (titrated, usually from 46.1 µM), inactives show at the top dose activity, negative = toxicity, usual class: cytotoxic;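 note: 0% = DMSO wells and -100% = cell-free medium wells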
#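 % activity derives from luminescence (CellTiter-Glo), normalised to DMSO and no-cell wells. HT-1080-IDH1KD cells, 750/well, had 48 h compound exposure at 37 °C.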
# KB-V1 cytotox – KB-V1 MDR subline cytotoxicity; AID 1347076; KB-V1 MDR cells viability, CellTiter-Glo, 72 h; 400,000 tested, 3.4% active; Potency, µM (titrated, usually from 46.1 µM), actives largely listed as cytotoxic; note: % is set by controls: 0 for no effect and ±100 for the full control effect; nearly all actives have a fitted effect of over 60% in size
#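 In this primary screen, KB-V1 cells overexpressing P-gp are incubated with library compounds (lowest to highest concentration) for 72 h at 37 degrees C before a luminescent ATP viability read.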
# An asterisk follows results filed as active; i = inactive; ? = inconclusive; nt = not tested or not shown. Compounds with a hit are over-represented: about 8% of the library has one in this group of screens. Calls come from the whole dose curve; as a rule, active = well fitted curve in the direction sought with a large enough effect; inconclusive = small, poorly fitted or top-dose-only effect, or another doubt; inactive = no such curve, though single readings can be large; an effect the other way counts as inactive or inconclusive. Potency is the fitted concentration of half-maximal effect.
SMILES,KB-3-1 cytotox,SW480 rereplic,MCF10A rereplic,HT1080NT lethal,HT1080 IDH1KD tx,KB-V1 cytotox
Nc1c(C(=O)NC2CC2)sc2nc3c(c(-c4ccco4)c12)CC/C3=C/c1ccco1,i,-7%,-9%,-6%,-12%,i
CC(=O)C1=CCC(c2ccccc2F)N(S(=O)(=O)c2ccc(C)cc2)C1 (configuration not stated),i,nt,nt,?,?,i
Cc1ccccc1-n1nc2c(c1NC(=O)c1c(-c3ccccc3Cl)noc1C)CS(=O)(=O)C2,i,-1%,2%,-3%,10%,8.2µM*
CCN(CC)CCNC(=O)c1cn(CC)c2cc(N3CCN(C(=O)c4ccco4)CC3)c(F)cc2c1=O,i,0%,1%,9%,6%,i
CCOC(=O)c1c(NC(=O)Cc2cccs2)sc(C)c1C,i,-5%,3.7µM*,?,-25%,?
O=C1/C(=C/c2cccnc2)CC/C1=C\c1cccnc1,?,5%,?,-21%,-9%,i
Cc1cccc(OCC(=O)NCC(=O)N/N=C/c2ccccc2)c1,i,-1%,7%,2%,2%,i
COCc1c(C(=O)N(C)Cc2ccccc2N2CCCC2)oc2ccccc12,i,0%,?,6%,2%,?
